HT1080-NT tox – qHTS for induction of synthetic lethality in tumor cells producing 2HG: qHTS for the HT-1080-NT fibrosarcoma cell line; 360,000 compounds, 1.6% hits; AID 686970, 2013; Potency, µM (highest dose often 46.1 µM), without a hit: top-dose activity, negative = less viability, usual class: cytotoxic; HT-1080-NT fibrosarcoma viability, CellTiter-Glo ATP luminescence, 48 h;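 further: NT is the 2HG producing partner of a matched IDH1 knockdown line; potency means the concentration at half of the fitted maximal effect; 0% = DMSO-treated cells and -100% = media-only wells without cells; nearly all actives have a fitted effect of over 55% in size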
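HT-1080-NT fibrosarcoma cells (2HG-overproducing), 750 cells/well in RPMI with 5% FBS, dosed after 2 h and incubated 48 h at 37C. CellTiter-Glo luminescence normalized to DMSO and no-cell wells; concentration-response curves fitted and classed.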
DT40 TDP1 no CPT – qHTS for Inhibitors of human tyrosyl-DNA phosphodiesterase 1 (TDP1): qHTS in cells in absence of CPT | DT40 Tdp1-/- hTDP1 cells, no CPT, ATP luminescence, 48 h | Potency, µM (series often up to 46.2 µM), inactives show at the top dose activity change, negative = growth inhibition, most hits filed as inhibitors | 420,000 compounds, 15% hits; further: potency means the concentration at half of the fitted maximal effect; nearly all actives have a fitted effect of over 55% in size
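Compound effects on proliferation are scored in DT40 Tdp1-/-;hTDP1 cells in the absence of CPT. ATP levels (CellTiter-Glo luminescence) are recorded after a ≥48 hr, 37 °C incubation.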
IL1B secr inh – qHTS for Inhibitors of Inflammasome Signaling: IL-1-beta AlphaLISA Primary Screen | activity change, % at 57.5 µM | THP-1 LPS/ATP IL-1B secretion, AlphaLISA, 16 h; stronger effect = lower value | 360,000 compounds, 4.7% hits; in the data active means activity change below about -50%; inconclusive means mostly about -30% to -49%
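THP-1 cells pretreated 1 hr with compounds (up to 57.5 uM final), then stimulated with LPS (250 ng/mL final) plus ATP (1.25 mM final); secreted IL-1B measured by AlphaLISA after 16 hr, decreased signal indicating inhibition.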
HT1080 IDH1KD tx – qHTS for induction of synthetic lethality in tumor cells producing 2HG: qHTS for the HT-1080-IDH1KD cell line | HT-1080 IDH1 knockdown viability, ATP luminescence, 48 h | Potency, µM (series often up to 46.1 µM), for the others: top-dose activity, negative = toxicity, hits mostly cytotoxic | 360,000 compounds, 2% hits | AID 686971, 2013;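 further: potency means the concentration at half of the fitted maximal effect; 0% = DMSO wells and -100% = cell-free medium wells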
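After a 2 h attachment period, IDH1KD HT-1080 cells took pin-transferred compound for 48 h at 37 °C; ATP-based luminescence after 10 min room-temperature reagent incubation reported viability.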
DT40 TDP1 CPT – qHTS for Inhibitors of human tyrosyl-DNA phosphodiesterase 1 (TDP1): qHTS in cells in presence of CPT | chicken DT40 Tdp1-/-;hTDP1 cells + 20 nM CPT, ATP luminescence, 48 h | Potency, µM (titrated, usually from 46.2 µM), for the others: top-dose activity change, negative = growth inhibition, most hits filed as inhibitors | 420,000 compounds, 12% hits | AID 686979, 2013; further: potency means the concentration at half of the fitted maximal effect; nearly all actives have a fitted effect of over 55% in size
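Chicken DT40 Tdp1-/- cells complemented with human TDP1, 400 cells/well, exposed to compounds plus 20 nM camptothecin for at least 48 h at 37 C; viability read as ATP content by CellTiter-Glo luminescence.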
An asterisk follows results filed as active; u = inconclusive; x = no result shown. Shown are actives, neighbours in structure and some others; about 19% of the full set was active somewhere. Unless noted, the call rests on the fitted dose curve; in most records, active means well fitted curve in the direction sought with a large enough effect; inconclusive means small, poorly fitted or top-dose-only effect, or another doubt; inactive means no such curve, though single readings can be large; an effect the other way counts as inactive or inconclusive. Unless noted, on the % scale 0 is the no-effect control and ±100 the full control effect.

SMILES	HT1080-NT tox	DT40 TDP1 no CPT	IL1B secr inh	HT1080 IDH1KD tx	DT40 TDP1 CPT
O=C(CSc1nncs1)Nc1ccc(N2CCCCC2)cc1	6%	16µM*	4	-6%	u
COc1ccc(N(CC(=O)N/N=C(\C)CCc2ccccc2)S(=O)(=O)c2ccc(C)cc2)cc1	-11%	6%	-19	4%	2%
COc1cccc(CNc2ccc([N+](=O)[O-])cc2C)c1	-16%	18µM*	-1	-3%	u
CN(CC(=O)Nc1ccc(Cl)c(C(F)(F)F)c1)C(=O)Cc1cccs1	-17%	u	u	-27%	u
Cc1ccc([C@H]2C[C@@H](n3cc(COC(=O)c4ccccc4)nn3)[C@H](O)CN2Cc2cccs2)cc1	5%	21µM*	8	6%	u
CCC(CC)N1CCN(S(=O)(=O)c2ccc(OC)cc2)CC1	-2%	-7%	-2	9%	-5%
Cc1ccc2nc(-c3ccccc3)cc(C(=O)Nc3cccnc3)c2c1	1%	u	13	8%	u
Cc1cc(C(=O)NC2CCCN(Cc3ccc(Cl)cc3)C2)c(C)o1 (centres undefined)	-2%	u	3	2%	u
CCOC(=O)C(=CNc1ccc(N2CCCCC2)c(S(=O)(=O)Nc2ccccc2OC)c1)C(=O)OCC	3%	5.8µM*	-13	0%	3.7µM*
CCCCCCCCN1C(=O)[C@H](CC(=O)NCC2CCCCC2)C[C@@]2(C(=O)OC)CC(C)(C)CC=C12	-16%	13µM*	-6	0%	u
CC1CCN(CCCNC(=O)C2CCCN(c3ncnc4c3nc3n4CCCCC3)C2)CC1 (centres undefined)	-2%	-14%	-5	3%	-5%
COc1ccc(CCNC(=O)c2cn(C)c3ccc(S(=O)(=O)N(C)C)cc3c2=O)cc1OC	x	u	x	x	-5%
O=C1C(=C(I)I)c2ccccc2-c2ccccc21	u	4.6µM*	-101*	5.2µM*	2.6µM*
c1ccc(-n2c(SCc3nc(-c4cccs4)no3)nnc2-c2ccco2)cc1	u	u	-75*	13%	u
COCc1ccc(CN2CCCC(C(=O)Nc3ccc(-c4cscn4)cc3)C2)o1 (centres undefined)	6%	-9%	13	2%	-4%
COc1ccc(Nc2nc3c(S(=O)(=O)c4ccccc4)nnn3c3ccc(Cl)cc23)cc1OC	x	0%	x	x	0%
COc1c(F)c(F)c(C(=O)Nc2ccc3oc(-c4ccncc4)nc3c2)c(F)c1F	21%	-18%	0	17%	-10%
CC12CC3CC(C)(C1)CC(C(=O)N1CCN(C(=O)c4ccco4)CC1)(C3)C2	-11%	u	-7	-15%	u
CCCCOC(=O)C[N+](C)(C)CCOC1CC2CCC1(C)C2(C)C (centres undefined)	u	1.8µM*	u	-28%	2.1µM*
COc1cc(/C=N\NC(=O)c2ccc(Cl)cc2)ccc1Oc1ccc([N+](=O)[O-])cn1	-13%	-20%	-16	-14%	-4%
COc1cc(-c2cc(C(=O)Nc3ccc(S(=O)(=O)Nc4ncccn4)cc3)c3ccccc3n2)cc(OC)c1OC	-16%	u	10	-27%	u
CCN(CCC(=O)Nc1ccc(Br)c(C)c1)Cc1ccccc1	15µM*	29µM*	u	u	u
Cc1ccc(S(=O)(=O)OCCC2=CC(=O)CCN2Cc2ccccc2)cc1	1%	u	-28	1%	16µM*
O=C(CC1CCCC1)Nc1ccc(Cl)c(S(=O)(=O)N2CCOCC2)c1	-30%	16µM*	-1	-7%	u
CCOC(=O)c1nnc(-c2ccc(C)cc2)nc1Oc1ccccc1Cl	23µM*	u	u	23µM*	u
SMILES	HT1080-NT tox	DT40 TDP1 no CPT	IL1B secr inh	HT1080 IDH1KD tx	DT40 TDP1 CPT
O=C(N/N=C\c1ccc(-c2ccc([N+](=O)[O-])cc2)o1)c1ccc2c(c1)OCO2	10%	-17%	4	11%	-24%
CN1C(=S)SC(N(O)C(=O)Nc2ccc(Cl)c(Cl)c2)C1(C)C (centres undefined)	-29%	16µM*	-14	u	21µM*
Cc1ccc(N(O)C(C)(C)C)cc1	6%	16µM*	4	21%	23µM*
CCc1cc(=O)n2[nH]c(C)c(-c3ccccc3OC)c2n1	1%	u	-16	-1%	-15%
COc1ccc(-c2csc(N3CCN(S(=O)(=O)c4ccc5c(c4)NC(=O)CO5)CC3)n2)cc1	-1%	u	-14	-23%	u
COc1ccc(-c2nnc(SCCOc3ccccc3C)o2)cc1OC	x	18µM*	x	x	u
Cc1ccc(/C=C2/Sc3ccc(C(=O)NCCN4CCOCC4)cc3NC2=O)cc1	1%	u	-3	-2%	-23%
CN1CCN(C(=S)Nc2ccccc2Cl)CC1	-2%	u	-16	1%	-26%
CC(C)(Oc1ccc(C2CCCc3ccccc32)cc1)C(=O)O (centres undefined)	x	-9%	x	x	0%
Cn1nc([N+](=O)[O-])nc1N1CCOCC1	15%	-16%	-10	-1%	-11%
CC1=C(C(=O)N2CCCCCC2)CC(CC(=O)NC2CC2)C(=O)N1Cc1ccccc1 (centres undefined)	27%	2%	-20	20%	3%
Cc1c(CCOC(=O)C23CC4(C)CC(C)(CC(C)(C4)C2)C3)sc[n+]1CC(=O)c1ccccc1	u	u	-192*	u	u
COc1ccc(C(=O)/C(C#N)=N/Nc2cccc([N+](=O)[O-])c2)cc1	u	4.1µM*	-13	23µM*	5.8µM*
COc1ccc(CNc2ncncc2-c2ccc3c(c2)OCO3)c(OC)c1	x	u	x	x	-30%
Cc1ccc(-c2onc(C)c2C)cc1S(=O)(=O)NCc1ccco1	x	u	x	x	23µM*
COC(=O)c1ccc2c(=O)n(CCCCCC(=O)NCc3ccc(OC)cc3)c(=O)[nH]c2c1	x	u	x	x	23µM*
CCOc1ccccc1NC(=O)C1=C(C)Nc2ncnn2C1c1ccc(C)o1 (centres undefined)	x	-1%	x	x	0%
CCc1ccc(CNCc2ccc(F)cc2)cc1	-1%	-4%	-21	-3%	-7%

High-throughput results: PubChem BioAssay, National Center for Advancing Translational Sciences (NCATS)
